# Source: PubChem BioAssay AID463173 (ICCB-Longwood Screening Facility, Harvard Medical School, 2010)
# The whole screen tested about 52,000 compounds, of which about 4,300 (8.3%) were called active. This is one part of a sample in which actives are shown more often than they occur. Cut-off read from the data, not from the text of the source: active = survival mostly below about 52% (no sharp cut-off); inactive = mostly above about 56%.
# Tested on: DeltatarO mutant
# Assay: growth inhibition of S. aureus wild type versus tarO mutant, primary screen, teichoic acid synthesis inhibitors, RN4220, OD600 (AID 463173)
# Settings: OD600, 18 h, stronger effect = lower value, screened at 18.75 µg/mL (by protocol)
row,SMILES,survival
1,CC(=O)c1ccc(NC(=O)Cn2cc(S(=O)(=O)Cc3cccc(Cl)c3)c3ccccc32)cc1,113% (inactive)
2,CCOc1ccccc1Nc1sc(C(=O)c2ccc(Cl)cc2)c(N)c1S(=O)(=O)c1ccccc1,25% (active)
3,CCSc1nsc(NC(=O)Nc2cccc(OC)c2)n1,96% (inactive)
4,COc1ccccc1C(=O)n1nc(-c2ccccc2)nc1NCc1ccc(Cl)cc1,56% (inactive)
5,CCc1cc(C(=O)Nc2sc(C)c(CC)c2C#N)no1,35% (active)
6,COc1ccc(C)c2sc(N3CCN(C(=O)c4ccco4)CC3)nc12,17% (active)
7,Cc1ccc2sc(N3CCN(C(=O)CCS(=O)(=O)c4ccc(F)cc4)CC3)nc2c1C,115% (inactive)
8,Cc1cccc(C(=O)Nc2nnc(S(=O)(=O)N3c4ccccc4CC3C)s2)c1 (stereo not given),16% (active)
9,CC(=O)NCC(c1ccc2c(c1)OCO2)N1CCN(c2ccccc2)CC1 (stereo not given),80% (inactive)
10,COc1ccc(NC(=O)Cn2nnc(C(=O)NCc3ccc4c(c3)OCO4)c2N)cc1,76% (inactive)
11,CCC(NC(=O)Nc1cc(OC)ccc1OC)c1c(-n2cccc2)sc2c1CCN(CC)C2 (stereo not given),88% (inactive)
12,CCc1cccc(NC(=O)CC2Oc3ccc(C)cc3NC2=O)c1 (stereo not given),79% (inactive)
13,Cc1ccc2nc(Cl)c3cc(C(=O)NCCCN(C)Cc4ccccc4)sc3c2c1,-9% (active)
14,O=C(Cn1ncc2c3ccccc3n(Cc3ccccc3F)c2c1=O)NCc1ccccc1Cl,78% (inactive)
15,O=C(NCCCO)C(=O)NCC(c1ccc2c(c1)OCO2)N1CCOCC1 (stereo not given),37% (active)
16,COc1cccc(N2CCN(C(=O)c3cc4c(=O)oc5ccc(C)cc5c4s3)CC2)c1,89% (inactive)
17,CCOC(=O)c1noc2nc(C)n(CC(=O)Nc3cc(Cl)ccc3OC)c(=O)c12,109% (inactive)
18,COc1ccc(NC(=S)N(Cc2ccco2)Cc2cc3cc(C)c(C)cc3[nH]c2=O)cc1,38% (active)
19,COc1ccc(Cn2nnc3c(=O)[nH]c(C4CCCN(C(=O)c5ccc(C)cc5)C4)nc32)cc1 (stereo not given),107% (inactive)
20,CCCCOc1ccc(C2=NC(c3ccncc3)=Nc3ccc(OCC)cc3N2)cc1,75% (inactive)
21,Cc1ccc(C(=O)/C=C/c2cn(CC(O)CN3CCc4ccccc43)c3ccccc23)cc1 (stereo not given),73% (inactive)
22,O=C1CCSc2ccc(S(=O)(=O)Nc3ccc(Cl)c(C(F)(F)F)c3)cc2N1,72% (inactive)
23,COc1cc(C2CC(=O)Nc3ccc4ccccc4c32)ccc1OC(=O)C(C)C (stereo not given),67% (inactive)

row,SMILES,survival
1,O=C(COc1ccc(Cl)cc1)Nc1ccc(O)c(-c2nc3ccccc3s2)c1,94% (inactive)
2,Cc1nc(SCC(N)=O)c2c3c(sc2n1)CCCC3,80% (inactive)
3,COc1cccc(CCNC(=O)c2c(O)nc3ccccn3c2=O)c1,48% (active)
4,COc1ccc(C(=O)Nc2nnc(SCc3cc(=O)n4cccc(C)c4n3)s2)cc1,72% (inactive)
5,Cc1ccc(-n2nc(C)c3c(C(=O)NCCc4ccc(S(N)(=O)=O)cc4)cc(C)nc32)cc1,118% (inactive)
6,CCOC(=O)c1ccccc1NC(=O)COc1cc(=O)n(CC)c2ccccc12,53% (inactive)
7,COc1cc(NC(=O)CC2C(=O)N(c3cccc(C)c3)C(=O)N2Cc2cccs2)cc(OC)c1 (stereo not given),66% (inactive)
8,Cc1ccc(-n2ncc(C(=O)NCCN3CCc4ccccc4C3)c2C2CCN(C(=O)OC(C)(C)C)CC2)c(C)c1,64% (inactive)
9,COC(=O)c1cc(OC)c(OC)c(OC)c1NC(=O)c1cc(=O)n(C)c(=O)n1C,78% (inactive)
10,Cc1ccc(Cl)cc1N1CCN(C(c2ccc(F)cc2)c2nnc(-c3ccccc3)o2)CC1 (stereo not given),55% (inactive)
11,O=C1COc2ccccc2N1Cc1c(F)cccc1Cl,79% (inactive)
12,Cc1ccc(C)c(S(=O)(=O)c2nnn3c2nc(Nc2ccc(C)c(C)c2)c2sccc23)c1,77% (inactive)
13,O=C(COCc1cc(-c2ccc(F)cc2)on1)Nc1cc(Cl)ccc1O,74% (inactive)
14,CCc1ccccc1N1CC(c2nc3ccccc3n2Cc2cccc(C)c2)CC1=O (stereo not given),66% (inactive)
15,CCCn1c2ccccc2c2cnn(CC(=O)NCc3cc(OC)ccc3OC)c(=O)c21,122% (inactive)
16,CCOC(=O)N1CCC(NC(=O)c2cnn(-c3ccc(C)cc3)c2-n2cccc2)CC1,69% (inactive)
17,O=C(NCCS(=O)(=O)N1CCN(c2ccccc2F)CC1)C1CC(=O)N(c2ccc(F)cc2)C1 (stereo not given),90% (inactive)
18,Cc1ccc(S(=O)(=O)c2cn(C)c3cc(N4CCN(c5ccccc5)CC4)c(F)cc3c2=O)cc1,95% (inactive)
19,CCOCCCNC(=O)C1CCCN(c2ncnc3onc(C)c23)C1 (stereo not given),68% (inactive)
20,CCc1ccccc1NC(=O)CN(Cc1ccccc1)S(=O)(=O)c1ccc2nc(C)sc2c1,102% (inactive)
21,CCN1CCN(C(=O)Cn2ncc3c4ccccc4n(Cc4ccccc4F)c3c2=O)CC1,95% (inactive)
22,COc1ccc(Cl)cc1NC(=O)CCCn1c(=O)c2cccn2c2cccnc21,87% (inactive)
23,CCN(CC)c1ccc(NC(=O)Cn2cc3c(n2)CCCC3)c(C)c1,121% (inactive)

row,SMILES,survival
1,CCCCN(CC)CCCNC(=O)c1cc2c(=O)[nH]c3ccccc3c2s1,151% (inactive)
2,NS(=O)(=O)c1ccc(NC(=O)CCn2c(=O)oc3ccccc32)cc1,73% (inactive)
3,COc1ccc(-c2cc(-c3ccccc3)nc(SCC(=O)Nc3ccccc3C)c2C#N)cc1,56% (active)
4,Fc1cccc(CSc2nc(NCCc3ccccc3)c3ccccc3n2)c1,20% (active)
5,CCCN1C(=O)c2[nH]nc(-c3ccccc3O)c2C1c1ccc(OCc2ccccc2)c(OCC)c1 (stereo not given),40% (active)
6,COc1cccc(NC(=O)NCc2ccc3c(c2)CCN3C(=O)c2ccccc2)c1,52% (active)
7,Cc1cc(C)cc(NC(=O)Cn2c(C)cc(C)c(C#N)c2=O)c1,89% (inactive)
8,Cc1nnc2c3ccccc3nc(N3CCN(c4ccccc4)CC3)n12,77% (inactive)
9,O=C(Nc1ccc(F)cc1F)c1cc2c(=O)n3ccccc3nc2s1,75% (inactive)
10,Cc1ccc(C)c(CN2C(=O)c3ccccc3S(=O)(=O)c3ccc(C(=O)Nc4ccccc4C(F)(F)F)cc32)c1,84% (inactive)
11,COc1ccc(OC)c(NC(=O)c2c(C)oc3ncnc(N4CCOCC4)c23)c1,134% (inactive)
12,COc1cc(Cn2c(=O)oc3ccc(C)cc32)ccc1OCCC(C)C,-1% (active)
13,O=C(Cn1nc2c(cc1=O)CCCC2)NCc1ccccc1,105% (inactive)
14,COc1cc2c(C(=O)N3CCN(c4ccc(C)cc4)C(C)C3)cn(CC(C)C)c(=O)c2cc1OC (stereo not given),47% (inactive)
15,COc1ccc(NC(=O)c2c(NC(=O)COc3ccccc3)sc3c2CCC(C(C)(C)C)C3)cc1 (stereo not given),75% (inactive)
16,Cc1oc2ncn(C)c(=O)c2c1C(=O)N1CCN(c2ccc(Cl)cc2)CC1,61% (inactive)
17,CCOc1ccc(NC(=O)c2c(NC(=O)Cc3ccccc3)sc3c2CCCCC3)cc1,48% (inactive)
18,Cc1ccc(CNC(=O)C(C)n2ccc3cc(S(=O)(=O)N4CCCC4)ccc32)cc1 (stereo not given),102% (inactive)
19,CCc1ccc(CNC(=O)c2ccc3nc(SCc4ccc(F)cc4)n(C)c3c2)cc1,94% (inactive)
20,O=C1CC2CCC(CN1)N2S(=O)(=O)c1ccc(C(=O)O)cc1 (stereo not given),93% (inactive)
21,COc1ccc2c(c1)Cc1sc(NC(=O)c3cccc(F)c3)nc1-2,67% (inactive)
22,COc1cc(Cl)c(C)cc1NC(=O)c1cn(CC(C)C)c(=O)c2cc(OC)c(OC)cc12,42% (active)
23,O=S(=O)(Nc1ccc(-c2ccc(N3CCCCC3)nn2)cc1)c1ccc(OC(F)(F)F)cc1,82% (inactive)

row,SMILES,survival
1,Cc1ccc(NC(=O)C2CCCN(c3cnccn3)C2)cc1Cl (stereo not given),75% (inactive)
2,CC1=C(C(=O)Nc2ccccc2C)C(c2ccco2)n2ncnc2N1 (stereo not given),101% (inactive)
3,Cc1ccc(CNC(=O)Nc2cc(C(=O)NCc3ccc(C(C)C)cc3)ccc2N2CCCC2)cc1,79% (inactive)
4,O=C(CSc1nnc(-c2cccc(F)c2)c(-c2cccc(F)c2)n1)NC1CCCCC1,73% (inactive)
5,COc1ccc(S(=O)(=O)N(Cc2nc(-c3ccc(C)cc3)no2)C2CCCCC2)cc1,63% (inactive)
6,Cc1cccc(-c2noc(-c3ccc(N4CCOCC4)c([N+](=O)[O-])c3)n2)c1,67% (inactive)
7,O=C(NCc1ccco1)C(c1ccccc1)N(CCc1ccccc1)C(=O)Cn1nnc2ccccc21 (stereo not given),99% (inactive)
8,C=CCNc1nc(C(C)C)nc2c1nnn2Cc1ccccc1,86% (inactive)
9,COC(=O)c1cnn2c(C(F)(F)F)cc(-c3ccccc3)nc12,68% (inactive)
10,Cc1ccc2nc(CSc3nnc(NC(=O)c4ccc(C(C)(C)C)cc4)s3)cc(=O)n2c1,81% (inactive)
11,Cc1ccc(C(=O)N2C(C)CCCC2C)c(Cl)c1 (stereo not given),70% (inactive)
12,Cc1cc(C)c2oc(C(=O)Nc3c(C(=O)c4ccccc4)oc4ccccc34)cc(=O)c2c1,55% (inactive)
13,C=CCn1c(C(=O)OCC)cc2oc(C)cc21,119% (inactive)
14,CC1Cc2cc(S(=O)(=O)CCC(=O)Nc3ccc(OC(F)(F)F)cc3)ccc2N1C(=O)C1CC1 (stereo not given),85% (inactive)
15,O=C(CCCn1c(=O)c2cccn2c2cccnc21)NCCc1ccc(Cl)cc1,63% (inactive)
16,COc1ccc(N(C(=O)c2ccc(Cl)cc2)S(=O)(=O)c2ccc(C)cc2)cc1,68% (inactive)
17,Cc1nnc(NCc2ccccc2)c2c1nnn2Cc1ccccc1Cl,92% (inactive)
18,COc1cc(/C=C(\C#N)c2nc3ccc(C)cc3[nH]2)ccc1OC(C)C,46% (active)
19,CCOC(=O)c1cc(-c2ccc(F)cc2)n(CCC(=O)NCc2ccccc2OC)c1C,52% (active)
20,O=C(NC1CC(=O)N(c2ccc(F)cc2)C1)c1ccc(S(=O)(=O)N2CCCCC2)cc1 (stereo not given),75% (inactive)
21,COCCCNc1oc(-c2ccc(COc3ccccc3C)o2)nc1C#N,43% (active)
